# Values joined by “and” are separate entries in the source; they are usually repeats but may differ in a detail not shown here. Equal values may be shown once. Where a name gives a salt, the structure may show the parent alone. Screen size: about 5,800 compounds; about 620 (11%) showed activity. The entries come from a sample that favours actives as a whole. A number with no mark means an inactive call.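 The calls were made as follows: active = score above a cut-off or among the top three wells of a plate; in these data no inactive exceeds 0.85.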
# Tested on: primary human hepatic stellate cells (donor 1)
# Test: scaled lipid accumulation score (0 = DMSO-like, 1 = nortriptyline-like); higher = stronger HSC inactivation (lipid re-accumulation), active = hit call of the paper
# Conditions: 48 h
# [1] = library stock concentration: 10 mM
# [2] = library stock concentration: 3.33 mM
# [3] = library stock concentration: 4.7 mM
# [4] = library stock concentration: 1 mM
# [5] = library stock concentration: 80 uM
# [6] = library stock concentration: 400 uM
# [7] = library stock concentration: 2 mM
smiles,measurement,setting,value
CC(C)NCCN(C(C)C)S(=O)(=O)c1ccc(Cl)cc1Cl,scaled lipid accumulation score,[1],0.722
CCCCc1cc2ccccc2c(OCCN(C)C)n1 [Dimethisoquin hydrochloride],scaled lipid accumulation score,,0.71
CCCCc1oc2ccccc2c1C(=O)c1cc(I)c(OCCN(CC)CC)c(I)c1 [Amiodarone hydrochloride],scaled lipid accumulation score,,0.445
same,scaled lipid accumulation score,library stock concentration: 2.9 mM,0.417
CCCCc1oc2ccccc2c1C(=O)c1cc(I)c(OCCN(CC)CC)c(I)c1.Cl [Amiodarone HCl],scaled lipid accumulation score,[1],1.27 (active)
CCCCc1oc2ccccc2c1C(=O)c1cc(I)c(OCCN(CC)CC)c(I)c1 [Amiodarone],scaled lipid accumulation score,library stock concentration: 3.1 mM,0.438
CCCCc1oc2ccc(NS(C)(=O)=O)cc2c1C(=O)c1ccc(OCCCN(CCCC)CCCC)cc1 [Dronedarone HCl],scaled lipid accumulation score,[2],0.642
same,scaled lipid accumulation score,[1],0.263
CCCCc1oc2ccccc2c1C(=O)c1cc(I)c(OCCN(CC)CC)c(I)c1.Cl [Amiodarone hydrochloride],scaled lipid accumulation score,[1],1.04 (active)
CCc1oc2ccccc2c1C(=O)c1cc(Br)c(O)c(Br)c1 [Benzbromarone],scaled lipid accumulation score,,0.013
same,scaled lipid accumulation score,[2],≤ 0
same,scaled lipid accumulation score,[3],≤ 0
same,scaled lipid accumulation score,[1],≤ -0.001
CCCCc1oc2ccccc2c1C(=O)c1cc(I)c(OCCN(CC)CC)c(I)c1 [Amiodarone HCl],scaled lipid accumulation score,[2],0.394
CCCCc1oc2ccccc2c1C(=O)c1cc(I)c(OCCN(CC)CC)c(I)c1,scaled lipid accumulation score,library stock concentration: 7.3 mM,0.281
same,scaled lipid accumulation score,library stock concentration: 9.5 mM,1.34 (active)
CCc1oc2ccccc2c1C(=O)c1cc(Br)c(O)c(Br)c1,scaled lipid accumulation score,[1],≤ 0
NC(=O)c1cc[n+](CC2=C(C(=O)O)N3C(=O)[C@@H](NC(=O)C(c4ccccc4)S(=O)(=O)[O-])[C@H]3SC2)cc1 (some centres not stated) [Cefsulodin sodium salt hydrate],scaled lipid accumulation score,[1],0.04
NC(=O)c1ccc2nc(-c3ccc(Oc4ccc(Cl)cc4)cc3)[nH]c2c1 [Chk2 Inhibitor II],scaled lipid accumulation score,[2],≤ 0
CCCCCCCCCCCCC/C=C/[C@@H](O)[C@H](CO)NCCCCCCCC [C8 Ceramine],scaled lipid accumulation score,[4],0.067
CCCCCCCCCCCCC/C=C/[C@@H](O)[C@H](CO)NCCCCCCCC [C-8 Ceramine],scaled lipid accumulation score,[4],0.054
CCCCCC(O)C=CC1C(O)CC(O)C1CC=CCCCCOC (stereo not drawn) [Prostaglandin F2.alpha. Alcohol methyl ether],scaled lipid accumulation score,[4],≤ 0
Cc1nc2c(-c3cnc(N)nc3)nc(N3CCOCC3)nc2n1C(C)C,scaled lipid accumulation score,[2],0.019
same,scaled lipid accumulation score,[1],≤ -0.001
"Nc1ccc2c3c(cccc13)C(=O)NC2=O [4-Amino-1,8-naphthalimide] [listing 1 of 2 here]",scaled lipid accumulation score,library stock concentration: 23.6 mM,0.762
O=C1NC(=O)C(c2c[nH]c3ccccc23)=C1c1c[nH]c2ccccc12 [Bisindolylmaleimide IV],scaled lipid accumulation score,[4],≤ 0
same,scaled lipid accumulation score,[2],0.045
"Nc1ccc2c3c(cccc13)C(=O)NC2=O [4-Amino-1,8-naphthalimide] [listing 2 of 2 here]",scaled lipid accumulation score,[1],0.886 (active)
CC(C)C[C@H](NP(=O)(O)O[C@@H]1O[C@@H](C)[C@H](O)[C@@H](O)[C@H]1O)C(=O)N[C@@H](Cc1c[nH]c2ccccc12)C(=O)O [Phosphoramidon Disodium Salt],scaled lipid accumulation score,[2],≤ -0.009
same,scaled lipid accumulation score,[1],≤ 0
Cc1cc(CN2CCN(c3c(Br)cnc4nc(-c5ccc(N6CCN(C)CC6)cc5)[nH]c34)CC2)no1,scaled lipid accumulation score,[1],0.471
Cc1cc(CN2CCN(c3c(Br)cnc4[nH]c(-c5ccc(N6CCN(C)CC6)cc5)nc34)CC2)no1,scaled lipid accumulation score,[2],0.857 (active)
CC(=O)c1ccc(S(=O)(=O)NC(=O)NC2CCCCC2)cc1 [Acetohexamide],scaled lipid accumulation score,,≤ 0
same,scaled lipid accumulation score,library stock concentration: 6.2 mM,≤ 0
same,scaled lipid accumulation score,[1],0.116
O=C(Nc1ccccc1)Nc1ccc(-c2ccc(C(=O)[C@@H]3CCC[C@H]3C(=O)O)cc2)cc1,scaled lipid accumulation score,[2],≤ 0
same,scaled lipid accumulation score,[1],≤ 0
O=C(Nc1ccc(I)cc1)NC1CCCCC1,scaled lipid accumulation score,[1],0.938 (active)
CCCCCC/C=C\CCCCCCCC(=O)OCC [Palmitoleic Acid ethyl ester],scaled lipid accumulation score,[4],≤ 0
COc1ccc(CCn2nnnc2C2(c3ccc(C)cc3)CC2)cc1 [Mephetyl tetrazole],scaled lipid accumulation score,[1],≤ -0.07
COC(=O)C(C)c1ccc(C(=O)c2cccs2)cc1 (configuration not stated) [Suprofen methyl ester],scaled lipid accumulation score,[1],≤ 0
CN1CCN(CC(=O)N2c3ccccc3C(=O)Nc3cccnc32)CC1 [Pirenzepine 2HCl],scaled lipid accumulation score,library stock concentration: 5.7 mM,≤ -0.006
"COC(=O)c1ccc2c(c1)NC(=O)/C2=C(\Nc1ccc(N(C)C(=O)CN2CCN(C)CC2)cc1)c1ccccc1 [Intedanib (BIBF 1120, Vargatef) (10 mM)]",scaled lipid accumulation score,[1],1.51 (active)
Cc1scc2c1N(C(=O)CN1CCN(C)CC1)c1ccccc1NC2=O [Telenzepine hydrochloride],scaled lipid accumulation score,[1],0.084
COC(=O)c1ccc2c(C(=Nc3ccc(N(C)C(=O)CN4CCN(C)CC4)cc3)c3ccccc3)c(O)[nH]c2c1,scaled lipid accumulation score,[5],0.316
same,scaled lipid accumulation score,[6],0.522
same,scaled lipid accumulation score,[7],0.258
CN1CCN(CC(=O)N2c3ccccc3C(=O)Nc3cccnc32)CC1 [Pirenzepine hydrochloride],scaled lipid accumulation score,[3],≤ 0
same,scaled lipid accumulation score,[1],≤ 0
Cc1scc2c1N(C(=O)CN1CCN(C)CC1)c1ccccc1NC2=O [Telenzepine 2HCl],scaled lipid accumulation score,library stock concentration: 5.4 mM,0.006
COC(=O)c1ccc2c(c1)NC(=O)C2=C(Nc1ccc(N(C)C(=O)CN2CCN(C)CC2)cc1)c1ccccc1,scaled lipid accumulation score,[1],0.976 (active)
COC(=O)c1ccc2c(c1)NC(=O)C2=C(Nc1ccc(N(C)C(=O)CN2CCN(C)CC2)cc1)c1ccccc1 [Nintedanib (BIBF 1120)],scaled lipid accumulation score,[2],1.2 (active)
same,scaled lipid accumulation score,[1],1.33 (active)
"COC(=O)c1ccc2c(c1)NC(=O)/C2=C(\Nc1ccc(N(C)C(=O)CN2CCN(C)CC2)cc1)c1ccccc1 [Intedanib  (BIBF 1120, Vargatef) (2 mM)]",scaled lipid accumulation score,[7],0.838
Cc1scc2c1N(C(=O)CN1CCN(C)CC1)c1ccccc1NC2=O [Telenzepine dihydrochloride],scaled lipid accumulation score,,≤ 0
same,scaled lipid accumulation score,[1],0.052 and 0.027
CN1CCN(CC(=O)N2c3ccccc3C(=O)Nc3cccnc32)CC1 [Pirenzepine dihydrochloride],scaled lipid accumulation score,,≤ 0
same,scaled lipid accumulation score,[1],≤ 0
"COC(=O)c1ccc2c(c1)NC(=O)/C2=C(\Nc1ccc(N(C)C(=O)CN2CCN(C)CC2)cc1)c1ccccc1 [Intedanib (BIBF 1120, Vargatef) (0.4 mM)]",scaled lipid accumulation score,[6],0.323
N=C(N)S/C=C\C(=O)O [ZAPA sulphate],scaled lipid accumulation score,[1],0.011
CC(O)C(=O)O.N (configuration not stated),scaled lipid accumulation score,[1],≤ 0
CC(C)S(=O)(=O)Nc1ccc(F)c(C(=O)c2c[nH]c3ncc(-c4cccnc4)cc23)c1F,scaled lipid accumulation score,[5],≤ 0
same,scaled lipid accumulation score,[6],≤ 0
same,scaled lipid accumulation score,[7],≤ 0
same,scaled lipid accumulation score,[1],0.059
CC(C)(CCCCCCCCCCC(C)(C)CC(=O)O)CC(=O)O,scaled lipid accumulation score,[4],0.013
CCCCC/C=C\C/C=C\C/C=C\C/C=C\CCCC(=O)OCC [Arachidonic Acid ethyl ester],scaled lipid accumulation score,[4],≤ 0
CC(C)=CCC/C(C)=C/CC/C(C)=C/CSc1ccccc1C(N)=O [Farnesyl Thiosalicylic Acid Amide],scaled lipid accumulation score,[4],≤ 0
CCCCCCCCCCCCCCCC(=O)OC[C@H](COP(=O)([O-])OCC[N+](C)(C)C)OC(=O)CCCCCCCC(=O)/C=C/C(=O)O,scaled lipid accumulation score,[4],0.026
"Nc1nc2c(nc(Br)n2[C@@H]2O[C@@H]3COP(=O)(O)O[C@H]3[C@H]2O)c(=O)[nH]1 [8-Bromo-cGMP, sodium salt]",scaled lipid accumulation score,[1],0.026
CCCCC/C=C\C[C@@H](O)/C=C/C=C/C=C\[C@@H](O)CCCC(=O)O [Leukotriene B4],scaled lipid accumulation score,library stock concentration: 100 uM,≤ -0.021
NC(CCCP(=O)(O)O)C(=O)O (configuration not stated),scaled lipid accumulation score,[1],0.024
NC(CCCP(=O)(O)O)C(=O)O (stereo not drawn) [D(-)-2-Amino-5-phosphonopentanoic acid],scaled lipid accumulation score,[1],0.148
CCCCCCCCc1ccc(-c2ccc(C(=O)O)cc2)cc1,scaled lipid accumulation score,[1],≤ 0 and 0.032
CCCCCCCCc1ccc(CCC(N)(CO)CO)cc1,scaled lipid accumulation score,[4],0.527
CCCCCCCCc1ccc(CCC(N)(CO)CO)cc1 [Fingolimod (FTY720) HCl],scaled lipid accumulation score,[1],0.376
CCCCCCCCc1ccc(CCC(N)(CO)CO)cc1.Cl [Fingolimod (FTY720) HCl],scaled lipid accumulation score,[2],1.17 (active)
CC1(C)CCC(C)(C)c2cc(C3(c4ccc(C(=O)O)cc4)OCCO3)ccc21,scaled lipid accumulation score,[1],≤ -0.001
COCCCC/C(=N\OCCN)c1ccc(C(F)(F)F)cc1 [Fluvoxamine],scaled lipid accumulation score,[1],0.69
COCCCC/C(=N\OCCN)c1ccc(C(F)(F)F)cc1 [Fluvoxamine maleate],scaled lipid accumulation score,,0.592
same,scaled lipid accumulation score,[2],0.347
same,scaled lipid accumulation score,[1],0.81 and 0.545
COCCCCCCCCCCCC(=O)O [12-Methoxydodecanoic acid],scaled lipid accumulation score,[4],≤ -0.021
COCCCC/C(=N\OCCN)c1ccc(C(F)(F)F)cc1.O=C(O)/C=C\C(=O)O [Fluvoxamine maleate],scaled lipid accumulation score,[1],1.13 (active)
CCCCC[C@H](O)/C=C/[C@@H]1[C@@H](C/C=C\CCCC(=O)O)[C@H](O)C[C@H]1O [Prostaglandin F2.beta. (tromethamine salt)],scaled lipid accumulation score,[4],≤ 0
"CCCCC[C@H](O)/C=C/[C@@H]1[C@@H](C/C=C\CCCC(=O)O)[C@H](O)C[C@H]1O [9b,11a-Prostaglandin F2]",scaled lipid accumulation score,[4],≤ -0.021
CCCCC[C@H](O)/C=C/[C@@H]1[C@@H](C/C=C\CCCC(=O)O)[C@H](O)C[C@H]1O [Prostaglandin F2.beta.],scaled lipid accumulation score,[4],≤ 0

# Reference: the supplement of paper PMC9135407
